Compound activity deposited in PubChem BioAssay by The Scripps Research Institute Molecular Screening Center.
In the library only some 3.3% were active in any assay of this set; here they are far more common.
NOD2 RIPK2 PPI: NOD2-RIPK2 protein interaction inhibition; O43353; CHO BLA complementation NOD2-RIPK2, CCF4 ratio; inhibition, % at 4.98 µM; hit rate 0.38% among 360,000; in the data active means inhibition above about 21%
TLR9-MyD88 inh: TLR9-MyD88 interaction inhibition. Q9NR96+Q99836. CHO BLA complementation TLR9-MyD88, CCF4 FRET ratio. inhibition, % at 4.98 µM. hit rate 0.21% among 340,000;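 active means inhibition above the mean over all tested compounds plus 3 SD, cut at about 21% in these data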
ABHD5-PLIN5 inh: blocks binding of human ABHD5 to perilipin-5; Q00G26+Q8WTS1; hit rate 0.78% among 360,000; Split G. princeps luciferase complementation, luminescence, 4 h; AID 602281; inhibition, % at 4 µM;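 active means inhibition above the mean inhibition across every tested compound plus 3 SD, cut at about 22% in these data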
Target sequence (Q00G26 whole entry, looked up): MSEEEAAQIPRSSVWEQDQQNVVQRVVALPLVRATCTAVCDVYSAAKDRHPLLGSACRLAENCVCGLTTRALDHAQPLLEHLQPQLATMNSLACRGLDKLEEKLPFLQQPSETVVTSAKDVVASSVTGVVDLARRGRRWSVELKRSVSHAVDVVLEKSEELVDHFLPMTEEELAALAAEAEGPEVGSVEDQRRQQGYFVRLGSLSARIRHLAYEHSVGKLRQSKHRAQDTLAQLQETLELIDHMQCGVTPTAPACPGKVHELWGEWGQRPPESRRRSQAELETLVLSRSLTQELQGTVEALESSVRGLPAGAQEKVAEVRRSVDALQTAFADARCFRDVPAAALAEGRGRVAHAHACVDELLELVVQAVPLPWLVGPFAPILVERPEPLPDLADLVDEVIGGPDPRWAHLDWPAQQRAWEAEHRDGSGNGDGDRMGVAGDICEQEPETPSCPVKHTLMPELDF
Target sequence (Q8WTS1 whole entry, looked up): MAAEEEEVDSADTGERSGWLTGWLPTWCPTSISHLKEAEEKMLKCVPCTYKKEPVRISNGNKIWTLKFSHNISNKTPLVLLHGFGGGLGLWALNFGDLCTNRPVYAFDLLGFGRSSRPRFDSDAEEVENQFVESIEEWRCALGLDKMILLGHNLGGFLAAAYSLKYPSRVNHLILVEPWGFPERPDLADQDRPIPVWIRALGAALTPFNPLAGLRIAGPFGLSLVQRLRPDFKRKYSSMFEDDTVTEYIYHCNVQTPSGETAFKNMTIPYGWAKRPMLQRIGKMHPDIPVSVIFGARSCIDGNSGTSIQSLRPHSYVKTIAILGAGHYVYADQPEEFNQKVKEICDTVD
PRMT1 FP inh: blocks human protein arginine methyltransferase 1 | AID 652257 | hit rate 1.3% among 370,000 | inhibition, % at 2.79 µM | recombinant PRMT1, activity-based probe fluorescence polarization;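 active means inhibition above about 21% made by adding two undisclosed values, limit read from the data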
rCAG RNA binder: r(CAG) repeat RNA binding; TO-PRO-1 dye displacement fluorescence; inhibition, % at 3 µM; hit rate 1.3% among 370,000;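 active means inhibition above the plate cutoff, the mean of all test compounds on that plate plus 3 SD, cut at about 35% in these data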;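 further: higher means more dye released from RNA so lower well fluorescence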
TLR4 MyD88 comp: TLR4-MyD88 interaction inhibition in cells. HeLa CL3-4 TLR4/MyD88 BLA complementation, FRET ratio. inhibition, % at 8.4 µM. hit rate 0.18% among 200,000. AID 861; in the data active means inhibition above about 25%
PRMT1 confirm: confirmation of human PRMT1 inhibitors. hit rate 42% among 3,300. recombinant His-PRMT1, activity-based probe fluorescence polarization. AID 687036. inhibition, % at 2.79 µM. shares compounds with PRMT1 FP inh;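 active means mean inhibition across replicates above the hit cutoff derived for the earlier primary screen, cut at about 22% in these data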
A number is an active result; - = inactive; . = not tested or not shown.

SMILES | NOD2 RIPK2 PPI | TLR9-MyD88 inh | ABHD5-PLIN5 inh | PRMT1 FP inh | rCAG RNA binder | TLR4 MyD88 comp | PRMT1 confirm
COc1ccc(N/C(C)=C/C(=O)c2ccccc2)cc1 | - | - | - | - | - | - | .
CSCCOC(=O)C1=C(C)Nc2ccc(C)cc2S1 | - | - | - | 34.3 | - | - | -
N#Cc1c(N)sc(=S)c2c1CCCCC2 | - | - | - | 40 | - | - | 36
Cc1ccccc1NC(=O)C1C2CCCCC21 (stereo not given) | - | - | - | - | - | . | .
COC(=O)c1cc2c(c3c4cc(C)ccc4n(S(=O)(=O)c4ccc(C)cc4)c13)C(=O)N(Cc1ccc(C(F)(F)F)cc1)C2 | . | . | . | - | - | . | .
Cc1cc(C)cc(N2C(=O)CC(Sc3ncn[nH]3)C2=O)c1 (stereo not given) | - | - | - | 29 | - | - | 43
N#C/C(=C\c1c(Oc2ccccc2F)nc2ccccn2c1=O)C(=O)NC1CCS(=O)(=O)C1 (stereo not given) | - | - | - | - | - | . | .
CC(C)NC(=O)N(C)C[C@@H]1Oc2c(NC(=O)C3CCOCC3)cccc2C(=O)N([C@@H](C)CO)C[C@H]1C | - | - | - | - | - | . | .
Cc1cccc(NC(=O)c2cc(-c3cccnc3)nc3c(C)cccc23)n1 | - | - | - | - | - | . | .
Cc1ccc(C)c(C(=O)CSc2n[nH]c(C)n2)c1 | - | - | - | 26 | - | - | 47
O=S(=O)(c1ccc(F)cc1)N1CCN(Cc2cc3c(cc2Br)OCCO3)CC1 | - | - | - | - | - | . | .
CCOc1ccc(N=c2scc(-c3ccccc3)n2CCO)cc1 | - | - | - | - | - | - | .
CCOc1ccc(C(=S)N2CCN(C)CC2)cc1 | - | - | - | 28 | - | - | 33
O=C(Cc1ccc(Cl)cc1)N1CCN(c2ccccc2)CC1 | - | - | - | - | - | . | .
N#Cc1cc2c([nH]c1=S)CCCC2 | - | - | - | 32.4 | - | - | -
Oc1ccc2ccccc2c1CNc1cnc2ccccc2c1 | - | - | 22.0 | 42.9 | - | - | 29.4
CCCOc1ccc(Cc2nn3c(=O)/c(=C/c4ccco4)sc3nc2=O)cc1 | - | - | - | 33 | - | - | -
OCCN1CCN(C(=S)c2ccc(Cl)cc2)CC1 | - | - | - | 32 | - | - | 40
CCCCCN1CCCCC(NC(=O)Cc2ccccc2)C1=O (stereo not given) | . | . | . | - | - | . | .
CC(/C=N/NC(=O)c1cc(-c2ccc(C)o2)[nH]n1)=C\c1ccccc1 | - | - | - | - | - | - | .
c1cncc(CNc2ccc3c(c2)OCO3)c1 | - | - | - | 74.7 | - | - | -
CCN(Cc1ccccc1)S(=O)(=O)c1c(C)n(C)c(=O)n(C)c1=O | - | - | - | - | - | . | .
C#CCN1CC(COc2ccccc2)Oc2cccc(Oc3ccc(OC)cc3)c2S1(=O)=O (stereo not given) | . | . | . | - | - | . | .
COc1cc(/C=N/Nc2ccc(S(N)(=O)=O)cc2[N+](=O)[O-])cc(OC)c1O | - | - | - | - | - | . | .
C[C@H](NC(=O)N1CCn2c1nc1ccccc12)C(=O)NC1CC1 | - | - | - | - | - | . | .
SMILES | NOD2 RIPK2 PPI | TLR9-MyD88 inh | ABHD5-PLIN5 inh | PRMT1 FP inh | rCAG RNA binder | TLR4 MyD88 comp | PRMT1 confirm
Cc1ccc2cc3c(N)c(C(=O)Nc4c(C)[nH]c(=O)[nH]c4=O)sc3nc2c1 | - | - | - | 31.2 | - | - | -
O=C(CNC(=O)c1ccccc1)NCC(=O)OCC(=O)c1ccc([N+](=O)[O-])cc1 | - | - | - | 35 | - | - | 49
O=C(CCSC1=NCCCN1)c1ccc(F)cc1 | - | - | - | 31 | - | . | 47
C/C(=N\NC(=O)C1CC1)c1cccc(NC(=O)c2cccc(Cl)c2)c1 | . | . | . | . | . | - | .
Cc1ccc(C(=O)Nc2ncc3c(n2)CC(c2ccco2)CC3=O)cc1 (stereo not given) | - | - | - | 33 | - | - | -
OCC(O)C(O)C(O)C(O)C1NCCS1 (stereo not given) | - | - | - | 32 | - | - | -
COc1ccc(-c2cc(C(F)(F)F)n3nc(C(=O)NCc4ccco4)cc3n2)cc1 | - | - | - | - | - | - | .
Cc1cc(O)ccc1Nc1nc(-c2sc(N)nc2C)cs1 | - | - | - | 34 | - | - | -
CC(C)[C@H](NC(=O)[C@@H]1CSC2c3ccccc3C(=O)N21)C(=O)NCc1ccco1 (stereo not given in full) | - | - | - | - | - | . | .
O=C(CSc1ccccn1)N1CCN(c2cccc(Cl)c2)CC1 | - | - | - | 46.8 | - | - | 53.0
COc1ccc(C(OCC(O)CN2CCC(O)CC2)c2ccc(OC)cc2)cc1 (stereo not given) | - | - | - | - | - | . | .
O=C1CC(Sc2nnnn2C2CCCCC2)C(=O)N1c1ccccc1 (stereo not given) | - | - | - | 75 | - | - | 73
Cc1cc(C)c(C(=O)C(C)OC(=O)c2ccccn2)cc1C (stereo not given) | - | - | - | - | - | . | .
COC(=O)c1c(NC(=O)CN2C(=O)C(=O)N(CC(C)C)C2=O)sc2c1CCCCC2 | - | - | - | 58 | - | - | -
CC1(C)Cc2[nH]c(=S)c(C#N)cc2CO1 | - | - | - | 41.4 | - | - | 23.9
Clc1ccc2c(c1)-c1[nH]ncc1CS2 | - | - | - | - | - | . | .
Cc1ccc(-c2cc(C(=O)N3CC(C)OC(C)C3)c3ccccc3n2)o1 (stereo not given) | - | - | - | - | - | . | .
COc1ccc(N2CCCC2)c(NC(=O)c2ccc([N+](=O)[O-])o2)c1 | - | - | - | 38.6 | - | . | -
COc1ccccc1Cc1c(-c2ccc(F)cc2)nc2ccc(Br)cn12 | - | . | - | - | - | . | .
COc1ccccc1OC(=O)CCN1c2ccccc2Sc2ccccc21 | - | - | - | - | - | - | .
CCOc1c(OC(C)=O)ccc(/C=C2\N=C(SCC)SC2=O)c1[N+](=O)[O-] | - | - | - | 27.0 | - | - | -
O=C(NCC(F)(F)F)c1ccc(S(=O)(=O)N2CCN(C(=O)C3CCCO3)CC2)cc1 (stereo not given) | - | - | - | 70.5 | - | . | -
Cn1nnnc1SC1CC(=O)N(c2ccccc2)C1=O (stereo not given) | - | - | - | 56 | - | - | 75
CCCOc1ccc(F)cc1-c1cc(C(=O)Nc2ccc(OC)cc2C)[nH]n1 | - | . | - | - | - | . | .
Clc1ccc(N=c2ssnc2Cl)cc1 | - | - | - | 73 | - | - | 93
SMILES | NOD2 RIPK2 PPI | TLR9-MyD88 inh | ABHD5-PLIN5 inh | PRMT1 FP inh | rCAG RNA binder | TLR4 MyD88 comp | PRMT1 confirm
c1ccc(-c2cc3c(N4CCCC4)ncnc3s2)cc1 | - | - | - | 40 | - | - | -
Cc1ccc(C2NCCS2)cc1 (stereo not given) | - | - | - | 32 | - | - | -
Nc1nc(-c2ccco2)nn1S(=O)(=O)c1ccc(Cl)cc1 | - | - | - | - | - | - | .
CCN1CCN(C(=S)c2ccc(Cl)cc2)CC1 | - | - | - | 85 | - | - | 90
O=C(CSc1nc2[nH]c(=O)cc(O)c2s1)Nc1nccs1 | - | - | - | 25 | - | . | -
CC(C)(C)OC(=O)C[C@H]1C/C=C\C[C@@H](CC(=O)N(CCO)Cc2ccccc2)C(=O)N2CCC[C@H]2COC1=O | - | - | - | - | - | . | .
COc1ccc(/C=C/c2nc3ccccc3c(=O)o2)cc1 | - | - | - | - | - | . | .
CN1C(=O)CS(=O)c2ccc(C(=O)NC3CC3)cc21 (stereo not given) | - | - | - | 37 | - | - | -
